The source of these data is PubChem BioAssay (NCI).

The panel holds about 83,000 compounds, 20% with a hit somewhere; the sample as a whole holds those more often.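 Each cell line was grown in a 96-well plate and treated with one concentration of compound for 48 hours. Values below 10 were considered active.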 Active and inactive are the calls of the source.

This experiment has as its system MDA-MB-468 breast. In words: NCI-60 one-dose screen, 48 h (100 = growth as untreated, 0 = no growth, -100 = all killed). The note with it: 10 µM unless noted.
Consider `C/C(=N\Nc1cc(C)nc2ccc(Br)cc12)c1ccc([N+](=O)[O-])cc1`, for which the growth is 51.5% (inactive).

As for `Nc1cc(-c2ccc(Cl)cc2)nn1-c1nc2ccccc2nc1Cc1ccccc1`, the growth is 75.7% (inactive).

On to `CCOc1cc(Cl)c(C(C)NC(=O)c2cccc(OC)c2)cc1OCC` (stereo not given), for which the growth is -61.6% (active).

Turning to `Nc1n[nH]c2cccc(C#Cc3cccc(NC(=O)c4cccc(C(F)(F)F)c4)c3)c12`, the growth was 79.3% (inactive).

Regarding `c1ccc(-c2cn3c(ccc4ccccc43)n2)cc1`, the growth was 30.6% (inactive).

Consider `Cc1ccccc1NS(=O)(=O)c1cccc(C(=O)Nc2ccc(Br)cc2)c1`, for which the growth is -2.56% [25 µM] (active).

As to `Cc1cc2nc3c4ccccc4n(CCN(C)C)c3nc2cc1C`, the growth was -12.1% (active).

In the case of `CCCCCCCCCCCCCCn1c2ccccc2c2c3c(c4c5cc(OC)ccc5oc4c21)C(=O)NC3=O`, the growth is 106% (inactive).

As for `COc1cc2ncnc(-n3ncc4cc(NC(=O)Nc5ccccc5)ccc43)c2cc1OC`, the growth is -67% (active).

As for `CSCCC(C(=O)O)N1C(=O)/C(=C/c2ccc(O)c(O)c2)SC1=S` (stereo not given), the growth is 100% (inactive).

Turning to `COc1cc(/C=C2\SC(=S)N(/C=C/c3nc4ccccc4[nH]c3=O)C2=O)cc(OC)c1OC`, the growth was 81.2% (inactive).

Regarding `O=C(CCCl)OCCOc1ccccc1`, the growth is 107% (inactive).

For the compound `O=C(CI)NC1Oc2ccccc2-c2oc(=O)c(-c3ccccc3)cc21` (stereo not given), the growth is -42.3% (active).

Turning to `NCCN1CCN(c2nc(-c3ccccc3)nc3nc(-c4ccccc4)oc23)CC1`, the growth was -33.6% (active).

With `CCN1C(=O)N(CC)C2C1NC(=S)N2/N=C/C=C/c1cccs1` (stereo not given), the growth was 7.59% (active).

For `Cc1cnc(C=O)c2cccc([N+](=O)[O-])c12`, the growth is 89.7% (inactive).

Turning to `COc1ccc2[nH]c(=O)c(CN3CCN(c4nccc(-c5ccc(Cl)cc5)n4)CC3)cc2c1`, the growth was 88.6% (inactive).

As for `Oc1ccc(Cl)cc1-c1cc(-c2ccc(F)cc2)n[nH]1`, the growth was -0.461% (active).

For the compound `CN(C)CCN1C(=O)c2cccc3c(N)ccc(c23)C1=O`, the growth is 38.7% (inactive).

Turning to `Nc1nc(-c2ccc(Cl)cc2)nc2c1sc(=S)n2-c1ccccc1`, the growth was 27.3% (inactive).

For `CCOC(=O)c1nnn(-c2ccccc2)c1C1=CN(C)CCC1`, the growth is 120% (inactive).

For `O=c1c2cc(F)ccc2sc2c(N3CCCCC3)nc3ccccc3c12`, the growth is 95.6% (inactive).

As to `CC(=O)n1c(-c2ccc(Cl)cc2)nc2c(c1=O)C(c1ccc(Cl)cc1)c1sc3c(Cl)cccc3c1O2` (stereo not given), the growth was 5.06% (active).

As for `Cc1nc2cc(Nc3nc(NCCN)nc(Nc4ccc(F)cc4)n3)ccc2n1Cc1ccccc1`, the growth is 73.2% (inactive).

Consider `CC1=CC(C)(C)NC(=S)N1c1ccc(S(=O)(=O)O)c2cccc(S(=O)(=O)O)c12`, for which the growth was 107% (inactive).

On to `Cc1ccc(/C=C(\C#N)c2cc3ccccc3[nH]2)cc1`, for which the growth is 43.2% (inactive).

Regarding `O=C1C(=C(O)c2ccccc2)C(=O)c2ccccc21`, the growth is 120% (inactive).

Consider `c1ccc(-c2cn3c(-c4c[nH]c5ccccc45)csc3n2)cc1`, for which the growth is 3.41% (active).

As for `CC1=C(C(=O)Nc2ccc(F)cc2)C(c2ccccc2)C2=C(CC(C)(C)CC2=O)N1` (stereo not given), the growth is 67.7% (inactive).

On to `COc1ccc(/C=C/c2nc(N3CCOCC3)c3nc(Cl)c(Cl)cc3n2)cc1OC`, for which the growth was 101% (inactive).

For `COC(=O)/C=C1\S/C(=N\NC(=O)c2cc3ccc2/C=C\c2ccc(cc2)/C=C\3)N(c2ccccc2)C1=O`, the growth was -0.388% (active).

Turning to `N#CC1c2ccccc2-c2ccccc2N1C(=O)c1ccccc1` (stereo not given), the growth was 32.9% (inactive).

In the case of `COc1cc2c(cc1OC)-c1ccc3cc4c(cc3c1N(CCN(C)C)C2)OCO4`, the growth was -30.4% (active).

`O=[N+]([O-])CC(c1ccccc1F)c1c[nH]c2ccccc12` (stereo not given): the growth was 44% (inactive).

Regarding `O=C(Nc1ccccc1Cl)Oc1ccc2ccccc2c1`, the growth is 104% (inactive).

On to `O=C(NNC(=O)c1cccc(Cl)c1)c1ccccc1`, for which the growth was 94.4% (inactive).

With `CCC(CCC(C)C1CCC2C3CC=C4CC(O)CCC4(C)C3CCC12C)C(C)C` (stereo not given) (tested in a mixture with another compound), the growth was 114% (inactive).

`Cc1cc(C)cc(NC2=C(Cl)C(=O)c3nc(C)ccc3C2=O)c1`: the growth was -75.8% (active).

As for `COC(=O)[C@H](C)NC(=O)[C@@H]1CCCN1C(=O)CNC(=O)[C@H](C)N`, the growth is 98.7% (inactive).

As to `O=[N+]([O-])c1ccc(-c2ncc(-c3ccc(Br)cc3)o2)cc1`, the growth is 102% (inactive).
